Assay results as given in PMC5540273 (PLoS ONE, 2017).

tested on: WEE2; settings: concentration: 1 μM, replicates: in singlicate; n = 1
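Note: KINOMEscan kinase panel screen.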

Compared with `COc1ccccc1CNC(=O)c1cc(C(=O)c2ccccc2C)c[nH]1` [GSK364507], `COc1ccc(C2=C(Nc3cccc(C(=O)O)c3)C(=O)NC2=O)cc1` [SB-390765] is higher in “%Inh” value: 12% for the first, 16% for the second.

First: COc1cc2ncnc(Nc3ccc4nc(-c5ccccc5)[nH]c4c3)c2cc1OC.Cl [GW282450]
Second: Cn1ccc2ncnc(Oc3ccc(Nc4nc5ccccc5[nH]4)cc3)c21
The “%Inh” value of the first is lower: 0% for the first, 19% for the second.

First: NC(=O)c1nnc2ccccc2c1N
Second: Cc1cccc(-c2cc(Nc3ccncc3)c3ccccc3n2)n1 [GSK223675]
The “%Inh” value of the first is higher: 20% for the first, 0% for the second.

First: CN1C(=O)C(Nc2ccc(Cl)c(C(=O)O)c2)=C(c2ccc(Cl)cc2)C1=O [SB-404290]
Second: Fc1cc(Cl)ccc1Nc1ccnc2cc(I)ccc12 [GW551191]
The “%Inh” value of the first is higher: 21% for the first, 0% for the second.

Going from `Cc1ccc(NC(=O)Nc2cc(C(C)(C)C)nn2-c2ccccc2)cc1` [GSK1014915] to `Cn1ccc2ncnc(Oc3ccc(NC(=O)Nc4ccccc4)cc3)c21`, the “%Inh” value falls from 7% to 0%.

Going from `CCn1c(-c2cccnc2O)nc2cnccc21` [SB-736715] to `Cc1cccc(-c2nc(C)cc(Nc3ccncc3)n2)n1` [GSK257997], the “%Inh” value falls from 84% to 2%.

Going from `CS(=O)(=O)c1ccc(-c2c(-c3ncn[nH]3)sc(N3CCOCC3)c2C#N)cc1` to `CC1=C(C(=O)Nc2cc3cn[nH]c3cc2F)C(c2ccc(C(F)(F)F)cc2)CC(=O)N1` (stereo not drawn) [GSK429286], the “%Inh” value rises from 10% to 20%.

In the case of `Cc1cccc(-c2nc(Nc3ccc4[nH]ncc4c3)c3ccccc3n2)n1` [GW857175], the “%Inh” value is reported as 0%.
